The source of these data is PubChem BioAssay (Tox21).

Records with an inconclusive call do not appear. Unmarked numbers belong to inactive results. The call rests on the fitted dose curve; in most records, active means well fitted cell-killing curve with a large enough effect in the repeat runs; inconclusive means weak or mixed curves; inactive means flat fitted curve, though single readings scatter.
On the % scale 0 is the no-effect control and ±100 the full control effect.

A short description of this test: qHTS RealTime-Glo MT Cell Viability Assay in HepG2 cells - 8 hour (AID 1224873). Further: nearly all actives have a fitted effect of over 55% in size. As to conditions: RealTime-Glo luminescence; series mostly up to 76.8 µM; viability change, negative = cytotoxic: at the top concentration. An excerpt: National Center for Advancing Translational Sciences [NCATS]
NIH Chemical Genomics Center [NCGC]
U.S. Environmental Protection Agency [EPA]
National Institutes of Environmental Health Sciences [NIEHS]
National Toxicology Program [NTP]
U.S. Food and Drug Administration [FDA]
Measure of cell viability is critical in the cell-base assay. Analysis of cell viability is necessary for the characterization of cell responses to cytotoxic drugs and environmental stress. A RealTime-Glo MT Cell Viability Assay to monitor cell viability in real time of continues cell culture during 40 hours of compound treatment was used to screen Tox21 10K library compounds in HepG2 cells. The RealTime-Glo MT Cell Viability Assay is a nonlytic, homogeneous, bioluminescent method to measure cell viability in real time using a simple, plate-based method. The assay involves adding NanoLuc luciferase and a cell-permeant prosubstrate to cells in culture. Viable cells reduce the proprietary prosubstrate to generate a substrate for NanoLuc luciferase. This substrate diffuses from cells into the surrounding culture medium, where it is rapidly used by the NanoLuc Enzyme to produce a luminescent signal. The signal correlates with the number of viable cells, making the assay well suited for cytotoxicity studies.
Tox21 Assay Protocol Summary:
The mixture of HepG2 cell suspension and reagents were dispensed at 600cells/6 ul/well in 1536-well tissue culture treated black solid bottom plates using a Multidrop dispenser. After the assay plates were incubated at a 37 C/5% CO2 incubator for 5 hours, 23 nL of compounds dissolved in DMSO, positive and negative controls was transferred to the assay plate by a pintool work station. The plates were incubated at 37 C for 40 hours. The luminescence intensity were measured at 0h, 8h, 16h, 24h, 32h and 40h time points using ViewLux plate reader during compound treatment.
On the technique in general: Quantitative high-throughput screening tests each substance at several concentrations.
Regarding `Cc1cccc(N)n1`, the “viability change, negative = cytotoxic” value is -1.23%.
The value for `COc1cc(OC)cc(OC)c1` was 7.14% [at 35.3 µM]; that for `C=CC(=O)OCC[N+](C)(C)C` was 3.13%.
In the case of `C[C@@H]1NC(=O)[C@@H](N)CNC(=O)[C@H](C2CCNC(N)=N2)NC(=O)/C(=C/NC(N)=O)NC(=O)[C@H](CNC(=O)C[C@@H](N)CCCN)NC1=O` (stereo not given in full), the viability change, negative = cytotoxic is 3.98% [at 0.29 µM].
Regarding `CC(CN1CC(=O)NC(=O)C1)N1CC(=O)NC(=O)C1` (stereo not given), the “viability change, negative = cytotoxic” value is -1.86%.
For the molecule `C[C@]12C=CC(=O)C=C1[C@@H](F)C[C@@H]1[C@@H]2[C@@H](O)C[C@@]2(C)[C@H]1CC[C@]2(O)C(=O)CO`, the “viability change, negative = cytotoxic” value is 0.506% [at 35.3 µM].
In the case of `O=C(O)P(=O)(O)O`, the “viability change, negative = cytotoxic” value was 3.38% [at 35.3 µM].
In the case of `CC(=O)Nc1ccc(OCCOCCOc2ccc(NC(C)=O)cc2)cc1`, the “viability change, negative = cytotoxic” value is -5.71% [at 35.3 µM].
With `N=C(N)N`, the “viability change, negative = cytotoxic” value is 0.294% [at 35.3 µM].
As to `C[C@@H](CN1CC(=O)NC(=O)C1)N1CC(=O)NC(=O)C1`, the “viability change, negative = cytotoxic” value is 10.6% [at 35.3 µM].
The value for `COC(C)(C)CC(C)=O` was 2.46%; that for `Cc1ccc(NC(N)=O)cc1` was 0.787%; that for `CC1=C(O)C(=O)CO1` was 0.272%.
`NNC(=O)CCCCC(=O)NN`: the “viability change, negative = cytotoxic” value was 3.33%.
As for `CC/C=C/CCCCCCCCCCOC(C)=O`, the “viability change, negative = cytotoxic” value was 7.05%.
For `O=C(O)Cc1c(Cl)ccc(Cl)c1Cl`, the “viability change, negative = cytotoxic” value is -3.79%.
Consider `CC1(C)S[C@@H]2[C@H](NC(=O)Cc3ccccc3)C(=O)N2[C@H]1C(=O)O` (tested in a mixture with another compound), for which the “viability change, negative = cytotoxic” value was -0.11% [at 35.3 µM].
In the case of `C[n+]1ccccc1/C=N/O`, the “viability change, negative = cytotoxic” value is 6.15% [at 35.3 µM].
Take `CC(C)C[P+](C)(CC(C)C)CC(C)C`: the “viability change, negative = cytotoxic” value is -3.01%.
For `CCCCN=C(N)N=C(N)N`, the “viability change, negative = cytotoxic” value is 0.908% [at 35.3 µM].
With `C=CCCCCCCCCCCCCCC`, the viability change, negative = cytotoxic is 2.93% [at 15.8 µM].
For `CCCCNCC`, the “viability change, negative = cytotoxic” value is 1.79%.
With `NCC1CCC(C(=O)Oc2ccc(CCC(=O)O)cc2)CC1` (stereo not given), the “viability change, negative = cytotoxic” value was 2.09% [at 35.3 µM].
In the case of `Cc1cc(C)c(C)c(C)c1`, the “viability change, negative = cytotoxic” value was 2.29%.
For the molecule `CCCCCCC(=O)c1ccccc1`, the “viability change, negative = cytotoxic” value is 2.64%.
`C=CCn1cc[n+](C)c1`: the “viability change, negative = cytotoxic” value was 0.201%.
As to `CCCCCCCCCCCCCCBr`, the “viability change, negative = cytotoxic” value was 0.706%.
On to `CC(=O)OCC(=O)[C@@]1(O)CC[C@H]2[C@@H]3CCC4=CC(=O)C=C[C@]4(C)[C@H]3[C@@H](O)C[C@@]21C`, for which the “viability change, negative = cytotoxic” value was -0.708% [at 35.3 µM].
Take `Cc1cc(C)c(N)c(Cl)c1`: the “viability change, negative = cytotoxic” value was 5.1%.
The value for `CCCCCCCCC1CO1` (stereo not given) was 0.232%; that for `COC(=O)c1ccccc1Cl` was 3.25%; that for `CCC(C)c1nccnc1OC` (stereo not given) was -6.55%.
Take `Cc1cc(N)no1`: the “viability change, negative = cytotoxic” value was 0.606%.
Take `CC1(C)C(=O)C(C)(C)C1=O`: the “viability change, negative = cytotoxic” value is 0.348%.
With `CCCCCCCCOCCC#N`, the “viability change, negative = cytotoxic” value is -3.45%.
On to `CN(C)CCC[C@@]1(c2ccc(F)cc2)OCc2cc(C#N)ccc21`, for which the “viability change, negative = cytotoxic” value was 8.23% [at 35.3 µM].
The value for `O=C(O)CCCCCCCCCC(=O)O` was 2.54%.
On to `CCCCCCCCCCCCCC(=O)OCC`, for which the “viability change, negative = cytotoxic” value is 9.56%.
The value for `CCC(C)SSC(C)CC` (stereo not given) was 1.38%; that for `O=P(O)(O)C(O)(Cc1cccnc1)P(=O)(O)O` was 2.23% [at 35.3 µM].
